Source: PubChem BioAssay

test: growth modulation of vineyard yeast isolate – strain RM11-1a, OD600, basal, 24 h, primary screen (AID 1177);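 further: cultures grown under basal conditions with no added stressor; test concentration not given here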; conditions: S. cerevisiae RM11-1a growth, OD600, 24 h; higher = more signal, called active from +8 up or from −8 down

z-score, inactive:
Cc1ccc(S[C@]2(C(=O)NC(C)C)CC(=O)N(Cc3cc(C(F)(F)F)cc(C(F)(F)F)c3)[C@@H]2c2ccc(CO)cc2I)cc1 -0.59
COc1ccc(C(=O)Nc2ccc(CN3C(=O)[C@]4(O[C@H](CCn5cc(CCO)nn5)[C@@H]([Si](C)(C)c5ccc(OC)cc5)[C@@H]4C)c4ccccc43)cc2)cc1 2.44
COC(=O)[C@@]1(Cc2ccccc2)[C@H]2c3cc(C(=O)N4CCCC4)n(CCN4CNCC4=O)c3C[C@H]2CN1C(=O)c1ccccc1 -0.189
CCCNC(=O)[C@@H]1c2ccccc2C(=O)N(C2CCCCC2)[C@H]1c1ccc(CO)cc1 1.61
CC(C)C[C@@H]1NC(=O)[C@H]2C[C@@H](C(=O)NCCCCCC[N+](C)(C)C)[C@@H](c3ccc(O)cc3)N2C1=O 0.817
O=C(NCc1ccccc1)[C@@]1(Cc2ccccc2)COC(c2ccc(OCCCO)cc2)=N1 3.65
C=CCN1C(=O)[C@@]2(Cc3ccccc3)N=C(c3ccc(OCCCO)cc3)O[C@H]2c2ccccc21 0.414
COCCCNC(=O)[C@@H]1c2ccccc2C(=O)N(CC23CC4CC(CC(C4)C2)C3)[C@H]1c1ccc(CO)cc1 0.208
[N-]=[N+]=NCc1ccccc1[C@H]1OC(c2ccc(OCCCO)cc2)=N[C@@]1(Cc1ccccc1N=[N+]=[N-])C(=O)NCc1ccccc1 1.95
O=C1C2C=CC(C(O)c3ccccc3)N(n3cnnc3)C2C(=O)N1Cc1ccccc1 (stereo not given) -1.08
